This is an account of results in PubChem BioAssay AID1832 (Broad Institute, 2009).

Out of some 300,000 compounds screened, about 1,100 (0.37%) were called active. The sample holds actives, similar compounds and a random draw of the others, so the mix is not that of the screen.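 The calls were made as follows: active = inhibition past about -25% in most replicates, and total fluorescence under double the plate's negative control median (limit read from the data); inconclusive = replicates evenly split on the limit, or fluorescence at least double controls; inactive = too little inhibition in most replicates.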

For this test, the target named is Zinc finger protein mex-5 (Caenorhabditis elegans) (UniProt Q9XUB2). The test can be described thus: MEX-5 zinc finger RNA-binding disruptors – biochemical, C. elegans, fluorescence polarization, MLPCN library, primary screen (AID 1832).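 Also: 0% = DMSO and -100% = 5 µM competing unlabeled TCR2 RNA.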 As to conditions: MEX-5/FITC-TCR2 RNA binding, at 10 µM, stronger effect = lower value.
Zinc finger protein mex-5 (Caenorhabditis elegans), sequence (Q9XUB2 whole entry, looked up): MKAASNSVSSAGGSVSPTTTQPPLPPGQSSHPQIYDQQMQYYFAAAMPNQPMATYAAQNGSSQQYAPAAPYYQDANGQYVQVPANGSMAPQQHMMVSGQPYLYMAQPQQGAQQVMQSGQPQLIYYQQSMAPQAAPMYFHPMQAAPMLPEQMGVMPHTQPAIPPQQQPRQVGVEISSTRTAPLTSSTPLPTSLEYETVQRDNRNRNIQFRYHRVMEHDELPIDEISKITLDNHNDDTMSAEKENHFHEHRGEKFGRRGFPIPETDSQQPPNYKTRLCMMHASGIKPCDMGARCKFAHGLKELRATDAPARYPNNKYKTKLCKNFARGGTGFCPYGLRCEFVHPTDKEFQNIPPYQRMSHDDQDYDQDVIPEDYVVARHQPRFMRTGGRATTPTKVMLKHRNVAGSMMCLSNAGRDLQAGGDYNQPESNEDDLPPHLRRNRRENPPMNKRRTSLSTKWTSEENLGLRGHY
As for `COc1ccc(-c2nc(CS(=O)CC(=O)NCc3ccccc3)c(C)o2)cc1OC` (stereo unspecified), the activity score (negative = inhibition of binding) is 2.34% (inactive).
For `CCN1CC=C2C(C#N)=C(N)C(C#N)(C#N)[C@H](c3ccoc3)[C@H]2C1`, the activity score (negative = inhibition of binding) was -84.8% (active).
Next, `CCCCn1c(=O)c(C(C)=O)c(O)c2ccccc21`: 0.942% (inactive); `Cc1nonc1C1CCCN1Cc1nc(-c2ccc(F)cc2F)oc1C` (stereo unspecified): -2.15% (inactive); `O=C(CCCN1C(=O)/C(=C\c2ccco2)SC1=S)Nc1cccc2ccccc12`: -4.74% (inactive).
The value for `Cc1ccc(C)n1C(Cc1ccccc1)C(=O)O` (stereo unspecified) was -27.1% (active); that for `COc1ccc(CCn2c(=N)c(C(=O)NCC3CCCO3)cc3c(=O)n4cccc(C)c4nc32)cc1OC` (stereo unspecified) was 1.85% (inactive); that for `CC1(C)CC(=O)C=C(Nc2ccccc2)C1` was 1.36% (inactive).
For the compound `COC(=O)c1ccc(NC(=O)c2cc3c(CO)cnc(C)c3oc2=Nc2cccc(C(N)=O)c2)cc1`, the activity score (negative = inhibition of binding) is -0.18% (inactive).
As to `CCCCC1N2CC3([N+](=O)[O-])CN1CC([N+](=O)[O-])(C2)C3(C)C` (stereo unspecified), the activity score (negative = inhibition of binding) is -0.199% (inactive).
With `COc1ccc(CNC(=O)COc2cccnc2[N+](=O)[O-])cc1`, the activity score (negative = inhibition of binding) was 0.235% (inactive).
For `CCN(CC(=O)Nc1ccc2c(c1)OCCO2)Cc1cc(=O)oc2cc(C)c(C)cc12`, the activity score (negative = inhibition of binding) is -1.63% (inactive).
For the compound `O=C1Nc2ccccc2/C1=C/c1ccnc2ccccc12`, the activity score (negative = inhibition of binding) was -0.239% (inactive).
As to `Cc1ccc(C2NC(=S)NC3=C2N2CCC3CC2)cc1` (stereo unspecified), the activity score (negative = inhibition of binding) is 0.478% (inactive).
On to `Cc1cc(NS(=O)(=O)c2ccc(NC(=S)NC(=O)c3ccc(F)cc3Cl)cc2)no1`, for which the activity score (negative = inhibition of binding) was -0.765% (inactive).
`CCOC(=O)N1CCC(NC(=O)C(NS(=O)(=O)c2ccc3c(c2)CCN3C(=O)CC)C(C)C)CC1` (stereo unspecified): the activity score (negative = inhibition of binding) was -1.98% (inactive).
For `COc1ccc(CNc2nc3c(c(=O)[nH]c(=O)n3C)n2Cc2ccccc2)cc1`, the activity score (negative = inhibition of binding) is -0.659% (inactive).
Consider `COc1cc([C@H](Cc2ccccc2)NC(C)=O)oc(=O)c1`, for which the activity score (negative = inhibition of binding) is -29.7% (active).
The value for `CCN(Cc1ccccc1)S(=O)(=O)c1cc2c3c(c1)CCN3C(=O)CC2` was 1.24% (inactive).
On to `CCSCc1nc(N)nc(NCCc2ccccc2)n1`, for which the activity score (negative = inhibition of binding) was -1.2% (inactive).
Next, `CC(OC(=O)c1ccc2noc(-c3ccccc3)c2c1)C(N)=O` (stereo unspecified): -5.27% (inactive).
In the case of `O=C(C1=C(O)C(=O)N(Cc2ccccc2)C1c1ccco1)c1ccco1` (stereo unspecified), the activity score (negative = inhibition of binding) was 0.4% (inactive).
As for `O=C(CCC(=O)NNc1nc2ccccc2c2nc(-c3ccccc3)nn12)NCCCN1CCCC1=O`, the activity score (negative = inhibition of binding) is 0.509% (inactive).
The value for `COc1ccc(C(=O)/C=C/c2ccc(-c3ccccc3)cc2)cc1CSCC(=O)O` was -31.8% (active).
As to `COc1ccc(/C=C2\SC(=S)N(CCC(=O)Nc3cccc(C(=O)O)c3)C2=O)cc1OC`, the activity score (negative = inhibition of binding) was -1.23% (inactive).
Next, `CCn1c(=N)c(S(=O)(=O)c2ccc(F)cc2)cc2c(=O)n3ccccc3nc21`: -29.2% (active); `C=CCN1C=C2C(=O)C(C)(OC(=O)CCc3ccccc3)C(=O)C=C2C=C1c1ccc(C#N)cc1` (stereo unspecified): -5.84% (inactive); `COc1ccc(/C=C2\SC(=S)N(CCC(=O)Nc3ccccn3)C2=O)cc1OC`: -2.36% (inactive).
As for `NS(=O)(=O)c1ccc(NC(=O)/C=C/c2ccccc2Cl)cc1`, the activity score (negative = inhibition of binding) was -0.539% (inactive).
Next, `Cc1cc(/C=C2\SC(=O)N(C)C2=O)c(C)n1-c1cccc(C(=O)O)c1`: -1.93% (inactive); `COCCn1c(N)c(NCc2ccccc2)c(=O)[nH]c1=O`: -67.9% (active); `O/N=C1\CC2(Cc3nonc31)OCCO2`: 2.02% (inactive).
Take `Cc1cc(NC(=O)Nc2ccccc2[N+](=O)[O-])no1`: the activity score (negative = inhibition of binding) was 0.456% (inactive).
For `CCN(CC)CCOc1ccc2c(c1)C(=NNC(=O)c1ccccn1)c1cc(OCCN(CC)CC)ccc1-2`, the activity score (negative = inhibition of binding) is -21.9% (inactive).
As to `CN(C)/C=C1/Nc2ccccc2C1=O`, the activity score (negative = inhibition of binding) is -9.39% (inactive).
The value for `COC(=O)CSc1nnc(NC(=O)CCc2ccccc2)s1` was 0.825% (inactive).
On to `O=C(Nc1ccc(F)cc1)C(=O)c1cn(CC(=O)N2CCOCC2)c2ccccc12`, for which the activity score (negative = inhibition of binding) was -1.93% (inactive).
The value for `CC1(OC(=O)C2CCCC2)C(=O)C=C2C=C(c3ccc(C#N)cc3)OC=C2C1=O` (stereo unspecified) was -40% (active).
Take `COc1ccc(-c2onc3ccc(C(C)=O)cc23)cc1`: the activity score (negative = inhibition of binding) was -69.7% (active).
Next, `COc1ccc(C(=O)NNC(=O)c2cnccn2)cc1[N+](=O)[O-]`: -64.4% (active); `COCCCNCC(=O)Nc1sc(C)c(C)c1C(=O)OC`: 0.906% (inactive); `CCN1C(=O)c2cccc3c(N)ccc1c23`: 1.15% (inactive).
With `Cc1nnc(SCc2ccc(C(=O)c3ccc(Cl)cc3)o2)n1-c1ccccc1`, the activity score (negative = inhibition of binding) is -1.84% (inactive).
Consider `Cc1ccccc1NC(=S)NC(=O)Cc1ccc(Cl)cc1`, for which the activity score (negative = inhibition of binding) is 0.984% (inactive).
On to `Cc1nn(CC(=O)N2CCCCC2)c(=O)c2nn(-c3ccccc3)c(C)c12`, for which the activity score (negative = inhibition of binding) was -3.02% (inactive).
`Oc1c(Cl)cc(Cl)c(Cl)c1Cc1c(O)c(Cl)cc(Cl)c1Cl`: the activity score (negative = inhibition of binding) is -82.9% (active).
Regarding `c1ccc2c(c1)CCc1snnc1-2`, the activity score (negative = inhibition of binding) was 2.39% (inactive).
Next, `CCN(Cc1ccccc1)C(=O)CCS(=O)(=O)c1ccc2c(c1)oc(=O)n2C`: -0.201% (inactive).
The value for `Cc1[nH]c2ccccc2c1/C=N\NC(=O)Cn1nnc(-c2ccccc2)n1` was 0.39% (inactive); that for `COc1ccc(/C=C2\SC(=S)N(CCCC(=O)NC3CCCC3)C2=O)cc1OC` was -48.2% (active).
Regarding `CC1=C(C(N)=O)C(c2ccc(F)cc2)n2nc(CCCO)nc2N1` (stereo unspecified), the activity score (negative = inhibition of binding) is -1.99% (inactive).
The value for `COc1ccc(CC(=O)NCc2nnc(SCC(=O)Nc3ncc(C)s3)n2C)cc1` was 0.258% (inactive).
Regarding `CC(C)C[C@H](NC(=O)N1CC(=O)Nc2ccccc21)C(=O)N[C@H](Cc1ccccc1)C(=O)O`, the activity score (negative = inhibition of binding) is 2.99% (inactive).
`NS(=O)(=O)c1ccc(-c2ccc(/C=C3\SC(=O)NC3=O)o2)cc1`: the activity score (negative = inhibition of binding) is -76.4% (active).
On to `Cc1ccoc1C(=O)Nc1cccc(Oc2ccccc2)c1`, for which the activity score (negative = inhibition of binding) was -2.34% (inactive).
As for `O=C(/C=C/c1ccc([N+](=O)[O-])o1)NNC(=O)c1ccc(F)cc1`, the activity score (negative = inhibition of binding) is -26.8% (active).
`COc1ccc(NC(=O)CN(C)C(=O)c2n[nH]c3ccccc23)cc1`: the activity score (negative = inhibition of binding) was -3.49% (inactive).
For `N#C[C@]1(S(=O)(=O)c2ccccc2)C[C@@H]2ON=C(c3cccc(Br)c3)[C@@H]2C1`, the activity score (negative = inhibition of binding) is 1.51% (inactive).
The value for `Cc1ccc(Cl)cc1-c1ccc(/C=N/n2cnnc2)o1` was 0.0863% (inactive); that for `CC(C)CC(=O)c1c[nH]c(C(=O)NCc2ccccc2)c1` was -0.164% (inactive).
With `O=C(NCc1nnc(SCC(=O)N2CCC(Cc3ccccc3)CC2)o1)c1ccco1`, the activity score (negative = inhibition of binding) was -1.62% (inactive).
Regarding `O=C(N/N=C\c1ccc(-c2ccc(Cl)c(Cl)c2)o1)C(=O)N1CCCC1`, the activity score (negative = inhibition of binding) is -55.2% (active).
`O=C(N/N=C/c1ccc([N+](=O)[O-])cc1)C(=O)N1CCCC1`: the activity score (negative = inhibition of binding) was -0.216% (inactive).
`Cc1cc(C)c(/C=C2\C(=O)Nc3ccccc32)[nH]1`: the activity score (negative = inhibition of binding) was -49.3% (active).
Turning to `CN(C)c1ccc(NC(=S)N(CCc2ccccc2)C2CC(=O)N(c3c(Cl)cccc3Cl)C2=O)cc1` (stereo unspecified), the activity score (negative = inhibition of binding) was 0.224% (inactive).
`Cc1ccnc(N2C(=O)c3ccc([N+](=O)[O-])cc3C2=O)c1`: the activity score (negative = inhibition of binding) is 0.424% (inactive).
Regarding `Brc1ccc(C2=CC(c3ccco3)n3ncnc3N2)cc1` (stereo unspecified), the activity score (negative = inhibition of binding) was -46.2% (active).
With `O=C(CN1C(=O)c2cccnc2Oc2ccc(Cl)cc21)Nc1ccc(F)cc1`, the activity score (negative = inhibition of binding) is -1.82% (inactive).
The value for `O=C(Nc1cc2c3c(c1)C1CCCC1CN3CC1CCCC21)c1ccc([N+](=O)[O-])cc1` (stereo unspecified) was 0.805% (inactive); that for `N#CC1=C(N)C(C#N)(C#N)[C@H](c2ccsc2)[C@H]2COCC=C12` was -30.3% (active).
For the compound `Cc1cc(C)c(C)c(S(=O)(=O)Nc2cccnc2)c1C`, the activity score (negative = inhibition of binding) is 3.19% (inactive).
Regarding `COc1ccc(C(=O)OCC(=O)NCC2CCCO2)cc1[N+](=O)[O-]` (stereo unspecified), the activity score (negative = inhibition of binding) is 0.621% (inactive).
`CCCNC(=O)N1CCC(c2ccc3c(c2)OCO3)CC1`: the activity score (negative = inhibition of binding) is 2.15% (inactive).
For the compound `COc1ccc(-c2cc(=O)c3c(O)cc(O[C@@H]4O[C@H](CO[C@@H]5O[C@@H](C)[C@H](O)[C@@H](O)[C@H]5O)[C@@H](O)[C@H](O)[C@H]4O)cc3o2)cc1O`, the activity score (negative = inhibition of binding) was 0.902% (inactive).
For the compound `CCCCn1nc(C(=O)Nc2ccc(S(=O)(=O)Nc3ncccn3)cc2)c2ccccc2c1=O`, the activity score (negative = inhibition of binding) was 2.51% (inactive).
Turning to `Cc1cc(NC(=O)CSc2nc(=O)cc(N)n2-c2ccc(F)cc2)no1`, the activity score (negative = inhibition of binding) is 3.29% (inactive).
The value for `COc1ccc(-c2n[nH]c3c2CN(C(=O)c2ccc(F)cc2)CC3)cc1` was 0.485% (inactive).
On to `CC(Cc1ccccc1)C(=O)N(C)Cc1ccccc1` (stereo unspecified), for which the activity score (negative = inhibition of binding) is 2.02% (inactive).
In the case of `S=c1[nH]nc2c3c4c(sc3ncn12)CCCC4`, the activity score (negative = inhibition of binding) is 0.932% (inactive).
The value for `CCN1C(=NCC(C)C)N[C@@H](CCc2ccccc2)[C@H](C(=O)NCC(C)C)[C@H]1C` was 0.663% (inactive).
The value for `COc1ccc(Nc2nc(-c3cccnc3)nc3ccccc23)cn1` was -55.5% (active).
For `O=C(COC(=O)CCOc1ccccc1)Nc1cc(S(=O)(=O)N2CCCCC2)ccc1Cl`, the activity score (negative = inhibition of binding) was -0.682% (inactive).
For the compound `CCCCN(CC)CCCNC(=O)c1ccc(CSc2nc3ccncc3[nH]2)cc1`, the activity score (negative = inhibition of binding) was 1.01% (inactive).
Regarding `CC(C)[C@H](NC(=O)N1c2ccccc2NC(=O)[C@@H]1C(C)C)C(=O)N[C@H](C(=O)O)c1ccccc1`, the activity score (negative = inhibition of binding) was 1.76% (inactive).
With `Cc1ccc(-c2cc(C(=O)NC3CCN(Cc4ccccc4)CC3)c3ccccc3n2)cc1`, the activity score (negative = inhibition of binding) was -2.28% (inactive).
Consider `Cc1cccn2c(=O)c3cc(C(=O)NCC4CCCO4)c(=N)n(Cc4ccc(F)cc4)c3nc12` (stereo unspecified), for which the activity score (negative = inhibition of binding) is -0.627% (inactive).
With `O=C(Nc1ccc(C(=O)N2CCCCC2)cc1)c1cccc([N+](=O)[O-])c1`, the activity score (negative = inhibition of binding) is 1.72% (inactive).
Take `COc1cccc(NC(=O)CSc2nnc(-c3cccnc3)o2)c1`: the activity score (negative = inhibition of binding) is -0.46% (inactive).
The value for `CN1CCN(/N=C/c2ccc(-c3ccc([N+](=O)[O-])cc3)o2)CC1` was 2.18% (inactive).
With `Cc1cccc(NC(=O)c2nc(S(=O)(=O)Cc3ccccc3)ncc2Cl)c1`, the activity score (negative = inhibition of binding) was 2.04% (inactive).
For the compound `O=C(CNC(=O)Cc1ccccc1)N=Nc1c(O)[nH]c2ccc(Br)cc12`, the activity score (negative = inhibition of binding) is 0.589% (inactive).
The value for `Cc1cc(C)nc(N/N=C/c2ccc([N+](=O)[O-])o2)n1` was -9.59% (inactive).
In the case of `O=C(N/N=C/c1ccc([N+](=O)[O-])o1)c1cn(-c2ccccc2)nc1-c1ccc(F)cc1`, the activity score (negative = inhibition of binding) was -3.11% (inactive).
In the case of `CCOC(=O)NC(=O)C(=CNc1cccc(OC)c1)C(=O)NC(=O)OCC`, the activity score (negative = inhibition of binding) is -0.689% (inactive).
On to `CCOC(=O)c1sc2nc(CSc3ccccc3)[nH]c(=O)c2c1C`, for which the activity score (negative = inhibition of binding) was 3.85% (inactive).
For the compound `O=C(Nc1ccccc1Cc1ccccc1)c1ccc2c(c1)SC1=NS(=O)(=O)CCN12`, the activity score (negative = inhibition of binding) is 1.1% (inactive).
